Bioassay records (PubChem)
Lassa entry inh = Lassa virus entry inhibition; actives 1.2% (n = 300,000); Lassa virus pseudotype entry inhibition, cell reporter; Potency, µM (series often up to 37.9 µM), most hits filed as inhibitors; calls by dose curve; tested in HEK293 cells; further: nearly all actives have a fitted effect of over 50% in size
HCMV inh = blocks human cytomegalovirus replication | HFF cells, HCMV-luciferase reporter, 72 h; hits give low values | activity change, negative = inhibition, % at 57.5 µM | actives 4.5% (n = 410,000); in the data active means activity change below about -60%; inconclusive means no clear call, values can overlap the other calls; inactive means above about -39%
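HFF cells seeded 16 h at 37C, treated with compounds, infected with luciferase-reporter HCMV at MOI 1 PFU/cell; luciferase read at 72 h post infection, normalized to buffer-only and Salinomycin controls.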
Vaccinia mCherry = vaccinia inhibition (mCherry reporter) | Vaccinia virus mCherry reporter infection, fluorescence | AID 720579 | Potency, µM (series often up to 36.5 µM), usual class: inhibitors | actives 0.63% (n = 310,000); calls by dose curve; tested in A549 cells; further: nearly all actives have a fitted effect of over 35% in size
Marburg entry inh = blocks Marburg virus binding to or entry into cells; Potency, µM (doses to about 37.8 µM), usual class: inhibitors; actives 1.8% (n = 300,000); Marburg virus pseudotyped entry inhibition, cell reporter; AID 540276; calls by dose curve; tested in HEK293 cells
FMDV inh = blocks foot and mouth disease virus; FMDV antiviral cell-based qHTS; Potency, µM (doses to about 57.9 µM), usual class: inhibitors; actives 1.2% (n = 410,000); AID 1159524; calls by dose curve; tested in HEK293T cells; further: read-out not given here; nearly all actives have a fitted effect of over 45% in size
Vaccinia Venus = vaccinia inhibition (Venus reporter). Vaccinia virus Venus reporter expression, fluorescence. Potency, µM (doses to about 36.5 µM), most hits filed as inhibitors. actives 0.46% (n = 330,000). AID 720580; calls by dose curve; tested in A549 cells; further: nearly all actives have a fitted effect of over 30% in size
Each line names hits and unclear results; the compound was inactive in the other large screens; ! = a repeat was not active. An excerpt weighted towards active compounds, which were near 6.5% of everything screened.

CCC(=O)C1=C(c2ccccc2)N(C(=O)CC)n2c(nnc2C2CCCCC2)S1	none (no result: Marburg entry inh)
Cc1oc(C)c2c(=O)cc(-c3ccc4c(c3)OCO4)cc(OC(=O)c3ccccc3Br)c12	none
COc1ccc(CN2CCC(n3cc(C(=O)N4CCCCC4)nn3)CC2)c(OC)c1	none (no result: Lassa entry inh, HCMV inh, Marburg entry inh)
Cc1ccc(CNC(=O)CCc2nc3cccnc3n2Cc2ccccc2)cc1	none
CC1(C)Cc2ccccc2C2=C(C(=O)N3CCCCCC3)C(=O)C(=O)N21	none (no result: Vaccinia mCherry, Vaccinia Venus)
O=C(N/N=C/c1cc(Br)ccc1O)c1ccccc1Cl	Lassa entry inh inconclusive, HCMV inh -65, Vaccinia mCherry inconclusive, Marburg entry inh inconclusive, Vaccinia Venus inconclusive
CCCCNC(=O)CSc1nc2n[nH]c(C)c2c(=N)n1-c1ccccc1CC	Lassa entry inh inconclusive (no result: Marburg entry inh)
CC(C)N(C(=O)[C@H]1C[C@H](CC(=O)NCCC2=CCCCC2)C(=O)N2CCc3c([nH]c4ccc(Cl)cc34)[C@]12C)C(C)C	HCMV inh -91.1, Vaccinia mCherry inconclusive, FMDV inh inconclusive, Vaccinia Venus 15.8µM (no result: Lassa entry inh, Marburg entry inh)
CC(=O)N1c2ccc(S(=O)(=O)NCC3CCC(C(=O)Nc4ccc(C)cc4)CC3)cc2CC1C (configuration not stated)	FMDV inh inconclusive (no result: Marburg entry inh)
CCC(C)(C)C(=O)O[C@@H]1C[C@@H](C)C=C2C=C[C@H](C)[C@H](CC[C@@H]3C[C@@H](O)CC(=O)O3)[C@H]21	none (no result: Lassa entry inh, HCMV inh, Vaccinia mCherry, Marburg entry inh, Vaccinia Venus)
O=C1C=C(NC2=CC3OC(c4ccccc4)OCC3OC2=O)CCC1 (configuration not stated)	Lassa entry inh 10µM, Vaccinia mCherry inconclusive, Marburg entry inh inconclusive, FMDV inh 18µM, Vaccinia Venus inconclusive
COc1ccc(CNC(=O)CSc2nnc3c(n2)[nH]c2ccc(F)cc23)cc1	HCMV inh -71
O=C(Nc1nc2c(F)cc(F)cc2s1)c1ccccn1	Lassa entry inh 7.1µM, HCMV inh -99, Vaccinia mCherry inconclusive, Marburg entry inh inconclusive, Vaccinia Venus inconclusive
CCC(Sc1nnc2c3ccccc3n(CC)c2n1)C(=O)Nc1ccc(NC(C)=O)cc1 (configuration not stated)	Marburg entry inh 3.5µM
CC(CNC(=O)CCc1cn(Cc2ccccc2Cl)c2ccccc12)c1ccccc1 (configuration not stated)	none (no result: Marburg entry inh)
COc1cccc(-c2cc3c(Nc4ccc(OC)cc4C)nccc3n2C)c1	none (no result: Lassa entry inh, Vaccinia mCherry, Marburg entry inh, FMDV inh, Vaccinia Venus)
CCN(CC)S(=O)(=O)c1cc(NC(=O)C(C)N2CC=C(c3ccccc3)CC2)ccc1C (configuration not stated)	Lassa entry inh 16.4µM, Vaccinia mCherry inconclusive, Marburg entry inh inconclusive, FMDV inh inconclusive
CCCCNC(=O)Cn1nc(Cc2ccncc2)c2ccccc2c1=O	HCMV inh -62 (no result: Lassa entry inh, Vaccinia mCherry, Marburg entry inh, Vaccinia Venus)
COc1ccc(N2CCN(C(=O)CSc3nnc4n3C(C)(C)Cc3ccccc3-4)CC2)cc1	HCMV inh -63.6, FMDV inh 20µM (no result: Vaccinia mCherry, Vaccinia Venus)
Cc1ccccc1-c1ccc(C(=O)NCc2ccccc2)o1	Lassa entry inh inconclusive, Vaccinia Venus inconclusive
O=c1cc(-c2ccccc2)nc(Cc2c(Cl)cccc2Cl)[nH]1	Vaccinia mCherry inconclusive
CC1(C)C2CC=C(/C=N/NC(=S)Nc3cccnc3)C1C2 (configuration not stated)	none
CCCN(CCC)CCNC(=O)C1CCN(c2nc3ccc(CC)cc3s2)CC1	Lassa entry inh inconclusive, HCMV inh -98, Marburg entry inh inconclusive
COc1cc(OC)cc(-c2nnc(NC(=O)CCS(=O)(=O)c3ccc(C)cc3)o2)c1	Lassa entry inh inconclusive, Vaccinia mCherry 7.9µM, Vaccinia Venus inconclusive
O=C(CSc1ncccn1)NC1CCS(=O)(=O)C1 (configuration not stated)	none (no result: Lassa entry inh, Vaccinia mCherry, Marburg entry inh, Vaccinia Venus)
COc1ccc(OC)c(C(=O)C(=O)c2cc(OC)ccc2OC)c1	Marburg entry inh inconclusive
O=C(Oc1c(CN2CCOCC2)cc(Cl)c2cccnc12)c1ccc(F)cc1	Lassa entry inh inconclusive, HCMV inh -97, Marburg entry inh 10µM (no result: Vaccinia mCherry, Vaccinia Venus)
CCOC(=O)CN1C(=O)NC(c2cccc(F)c2)C(C(C)=O)=C1C (configuration not stated)	none (no result: Lassa entry inh, HCMV inh, Vaccinia mCherry, FMDV inh, Vaccinia Venus)
Cc1sc2c(c1C)c(=O)n(CCc1ccccc1)c(=O)n2Cc1ccc(C(C)(C)C)cc1	none
CCOc1ccc(N(C)S(=O)(=O)c2ccc(C)c(C(=O)N3CCN(Cc4ccc5c(c4)OCO5)CC3)c2)cc1	Lassa entry inh inconclusive, FMDV inh 22µM, Vaccinia Venus inconclusive
COc1cccc(OCC(O)CN2CCC(CN3C(=O)c4cccc5cccc(c45)C3=O)CC2)c1 (configuration not stated)	Lassa entry inh inconclusive, HCMV inh -65, Marburg entry inh inconclusive, FMDV inh inconclusive
CC(NC(=O)c1ccc2ccccc2n1)c1ccc(Br)cc1 (configuration not stated)	Lassa entry inh 5.6µM, Marburg entry inh inconclusive
COc1ccc(NC(=O)c2ccc(-c3ccc([N+](=O)[O-])cc3)o2)cc1OC	Lassa entry inh inconclusive, HCMV inh -72, Marburg entry inh inconclusive, FMDV inh inconclusive
c1c2c(cc3sc(N4CCCCC4)nc13)OCO2	Lassa entry inh 6.31µM, Marburg entry inh inconclusive
Cc1ccnc(NC(=O)c2cccc(S(=O)(=O)N3CCCC3)c2)c1	none (no result: Lassa entry inh, Vaccinia mCherry, Marburg entry inh, Vaccinia Venus)
Cc1cc(C)nc(N2CCC(C(=O)NCc3ccco3)CC2)n1	none (no result: Vaccinia mCherry, Vaccinia Venus)
CCOc1ccc(S(=O)(=O)c2c(C(=O)c3ccc(C)cc3)cnc3cc4c(cc23)OCCO4)cc1	HCMV inh -62.1, Marburg entry inh inconclusive
Cc1ccc(CNC(=O)CCS(=O)(=O)c2cc3c(cc2Cl)NC(=O)CO3)cc1	Lassa entry inh inconclusive, HCMV inh -105! (no result: Marburg entry inh)
O=C1c2cccc3cccc(c23)C(=O)N1CC1CCN(CC(O)COc2ccc3ccccc3c2)CC1 (configuration not stated)	FMDV inh inconclusive (no result: Lassa entry inh, Vaccinia mCherry, Vaccinia Venus)
Cn1nc(C(=O)NC2CCC(O)CC2)c2ccccc2c1=O (configuration not stated)	HCMV inh -64.5 (no result: Lassa entry inh, Vaccinia mCherry, Marburg entry inh, Vaccinia Venus)
N#Cc1c2n(c3c(=O)[nH]cnc13)CCCC2	none (no result: Vaccinia mCherry, Vaccinia Venus)
Cc1sc2ncnc(NCC3CCCO3)c2c1C (configuration not stated)	FMDV inh 28µM
Fc1ccc(-c2csc3ncnc(N4CCN(c5ccccc5)CC4)c23)cc1	Lassa entry inh inconclusive, HCMV inh -62, Marburg entry inh inconclusive
O=C(c1cccs1)N1C[C@H](O)[C@H](n2cc(C3CC3)nn2)C[C@@H]1c1ccccc1	none (no result: HCMV inh, Vaccinia mCherry, Marburg entry inh, FMDV inh, Vaccinia Venus)
CC(=O)NC(c1ccc(Cl)cc1Cl)c1ccc2cccnc2c1O (configuration not stated)	HCMV inh -98 (no result: Lassa entry inh, Vaccinia mCherry, Marburg entry inh, Vaccinia Venus)
COC(=O)C1=C(C)N(Cc2ccccc2)C(=O)NC1c1cccc(F)c1 (configuration not stated)	none (no result: Lassa entry inh, HCMV inh, Vaccinia mCherry, FMDV inh, Vaccinia Venus)
Cc1c(CCOC(=O)C23CC4CC(CC(C)(C4)C2)C3)sc[n+]1Cc1ccccc1	Lassa entry inh inconclusive, Marburg entry inh inconclusive, FMDV inh 16µM (no result: Vaccinia mCherry, Vaccinia Venus)
Cc1nc(Nc2ccc(Cl)cc2)cc(-c2ccccc2)n1	Lassa entry inh inconclusive
COc1cc(NC(=O)c2cc3nc(-c4ccc(C)cc4)cc(C(F)(F)F)n3n2)cc(OC)c1OC	none (no result: Marburg entry inh)
COc1ccc(NC(=O)C(=O)NCC2CCCN2S(=O)(=O)c2ccc(C)cc2)cc1 (configuration not stated)	Lassa entry inh inconclusive, HCMV inh -85, Vaccinia mCherry inconclusive, Marburg entry inh inconclusive
CCOc1ccccc1N(CC(=O)N1CCc2ccccc2C1)S(=O)(=O)c1ccccc1	Lassa entry inh inconclusive (no result: Marburg entry inh)
